# ChEMBL document CHEMBL3988442, “University of Dundee, Small-Polar-MMV Screening Library” (2021)
# Among all 66,000 compounds or so, about 960 (1.5%) showed an effect of 50% or more. This is one part of a sample in which strong results are shown more often than they occur.
# Test system: Trypanosoma brucei
# Assay: Trypanosoma brucei 72 hour study
# Assay type: functional, organism-based
# Parameters: scale not given: in the data most compounds retested in dose-response had high values
compound,measurement,setting,value
CCC[C@@H]1CN(C(=O)c2cnc3ccccc3c2)C[C@H]1NS(C)(=O)=O,Percent Effect,"30.3 µM, […]",-86.77%
CCC[C@@H]1CN(C(=O)c2cc3ccccc3s2)C[C@H]1NS(C)(=O)=O,Percent Effect,"30.3 µM, […]",55.32%
CS(=O)(=O)NC1CCN(C(=O)c2cc3ccccc3s2)C1 (stereo not drawn),Percent Effect,"30.3 µM, […]",-42.34%
CNc1ncc2c(n1)CN(c1cccc(OC)c1)C2=O,Percent Effect,"30.3 µM, […]",5.042%
O=C(CN1C(=O)CCC1=O)NCCc1nc(C2CC2)cc(C(F)(F)F)n1,Percent Effect,"30 µM, 30.03 µM",-18.17%
Clc1ccc(C2(CNC3=NCCN3)CCCCC2)cc1.I,Percent Effect,"30 µM, 30.03 µM",18.91%
CC(C)C(C)N(Cc1cnc2ccccc2n1)Cc1ccco1 (stereo not drawn),Percent Effect,"30 µM, 30.03 µM",81.63%
CC(C)C(C)N(Cc1ccccn1)Cc1ccco1 (stereo not drawn),Percent Effect,"30 µM, 30.03 µM",-27.64%
CCc1ccc(CN(Cc2ccco2)C(C)C(C)C)nc1 (stereo not drawn),Percent Effect,"30 µM, 30.03 µM",-19.36%
CCc1c(C)nc(N)nc1N1CCCC(c2nc(CCOC)no2)C1 (stereo not drawn),Percent Effect,"30 µM, 30.03 µM",-46.14%
C[C@@H]1CN(Cc2cccc(F)c2)C[C@]12CCN(Cc1cccnc1)C2=O.O=C(O)C(F)(F)F.O=C(O)C(F)(F)F,Percent Effect,"30.3 µM, […]",-74.2%
CCc1nnc2n1CCN(Cc1ncc(-c3ccc(Cl)cc3)o1)C2,Percent Effect,"30.3 µM, […]",-0.05411%
Cc1cc(C[C@@H]2CCC[C@H]2NCc2ccccc2F)on1.O=C(O)CC(O)(CC(=O)O)C(=O)O,Percent Effect,"30.3 µM, […]",34.89%
CCCOc1ccccc1CN[C@@H]1CCC[C@H]1Cc1cc(C)no1.O=C(O)CC(O)(CC(=O)O)C(=O)O,Percent Effect,"30.3 µM, […]",97.97%
Cc1cc(C[C@@H]2CCC[C@H]2NCc2ccccc2C)on1.O=C(O)CC(O)(CC(=O)O)C(=O)O,Percent Effect,"30.3 µM, […]",-2.54%
NC(=O)Cn1cc(NC(=O)NCCN2CCc3ccccc3C2)cn1,Percent Effect,10 µM,-24.97%
O=C(NC[C@H]1CCCC[C@H]1O)c1ccc2nc(-c3ccco3)[nH]c2c1,Percent Effect,"30.3 µM, […]",17.46%
same,Percent Effect,"10 mM, 10 mM as filed; unlikely as a test dose",-68.89%
O=C(NC[C@H]1CCCC[C@H]1O)c1cccc2[nH]c(-c3ccco3)nc12,Percent Effect,"30.3 µM, […]",13.65%
same,Percent Effect,"10 mM, 10 mM as filed; unlikely as a test dose",-65.92%
O=C(NC[C@H]1CCCC[C@H]1O)c1cccc2[nH]c(-c3cccs3)nc12,Percent Effect,"30.3 µM, […]",101.4%
same,Percent Effect,"10 mM, 10 mM as filed; unlikely as a test dose",77.67%
Cc1ccc(CN2C[C@@H](OCc3csc(C)n3)[C@H]3COC[C@H]32)s1.O=C(O)C(F)(F)F,Percent Effect,"30 µM, 30.03 µM",-8.753%
COc1ccc(CNC2CCc3ncnn3C2)cc1OCC1CC1 (stereo not drawn),Percent Effect,"30 µM, 30.03 µM",-28.92%
Cc1cc(-c2cnc(NC3CCCC3)nc2-c2ccoc2)on1,Percent Effect,"30.3 µM, […]",19.37%
Cc1cc(-c2cnc(NC3CC3)nc2-c2ccoc2C)on1,Percent Effect,"30.3 µM, […]",6.625%
Cc1cc(-c2cnc(NC3CCCC3)nc2-c2ccc(C)o2)on1,Percent Effect,"30.3 µM, […]",59.7%
Cc1occc1-c1nc(NC2CCCC2)ncc1-c1ccccn1,Percent Effect,"30.3 µM, […]",66.93%
Cc1cc(-c2cnc(NC3CCCC3)nc2-c2ccco2)on1,Percent Effect,"30.3 µM, […]",60.69%
Cc1cc(-c2cnc(NC3CCCC3)nc2-c2ccoc2C)on1,Percent Effect,"30.3 µM, […]",30.38%
Cc1cc(-c2cnc(NC3CC3)nc2-c2ccco2)on1,Percent Effect,"30.3 µM, […]",20.38%
Cc1cc(-c2cnc(NC3CC3)nc2-c2ccc(C)o2)on1,Percent Effect,"30 µM, 30.03 µM",25.68%
Cc1cc(-c2cnc(NC3CCCCC3)nc2-c2ccco2)on1,Percent Effect,"30.3 µM, […]",43.12%
